# According to PubChem BioAssay (EPA / NIEHS):
# Results filed as inconclusive are left out. Calls of active or inactive are those of the source. Rule for the calls: active = hit-call score of the fitted dose curve at least 0.9, where 1 is the maximum; inconclusive = response in the unintended direction; inactive = score below 0.9.
# Molecular target: Peroxisome proliferator-activated receptor gamma (Homo sapiens) (UniProt P37231)
# Assay: OT_PPARg_PPARgSRC1_0480: Odyssey Thera (OT) 8-hour Protein-Complementation Assay for Peroxisome Proliferator-activated Receptor Gamma / SRC-1 Co-activator (AID 2283387);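 note: nuclear to cytoplasmic split Venus YFP fluorescence ratio reporting PPARg SRC-1 interaction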
# Procedure: OT_PPARg_PPARgSRC1_0480 is a cell-based assay that uses HEK293T, a human kidney cell line, with measurements taken at 8 hours after chemical dosing in a 384-well plate.OT_PPARg_PPARgSRC1_0480 is one of one assay component(s) measured or calculated from the OT_PPARg_PPARgSRC1_0480 assay. It is designed to make measurements of protein fragment complementation, a form of binding reporter, as detected with fluorescence intensity signals by Protein-fragment Complementation technology.Data from the assay component OT_PPARg_PPARgSRC1_0480 was analyzed into 1 assay endpoint. This assay endpoint, OT_PPARg_PPARgSRC1_0480, was analyzed in the positive analysis fitting direction relative to DMSO as the negative control and baseline of activity. Using a type of binding reporter, measures of receptor for gain-of-signal activity can be used to understand the binding at the pathway-level as they relate to the gene PPARG. Furthermore, this assay endpoint can be referred to as a primary readout, because the performed assay has only produced 1 assay endpoint. To generalize the intended target to other relatable targets, this assay endpoint is annotated to the nuclear receptor intended target family, where the subfamily is non-steroidal.
# The OT PPARg/SRC-1 assay assessed receptor-chemical interactions using a rapidly maturing, intensely fluorescent mutant of YFP known as Venus, rationally dissected into two separate fragments. The fragments were obtained as follows: first, fragments coding for YFP1 and YFP2 (corresponding to amino acid residues 1-158 and 159-239 of the full length YFP, respectively) were generated by oligonucleotide synthesis (Blue Heron Biotechnology), and then PCR mutagenesis was used to generate the mutant fragments IFP1 and IFP2. Fusion constructs were transfected into HEK293T cells with a (Gly4Ser)2 linker between the PPARg/SRC-1 and YFP fragment genes to facilitate complementation when interacting proteins bring fragments into close proximity. The construct is transiently transfected in HEK293T cells 48 hours prior to treatment with test compounds. Cells are seeded into optical quality 384-well poly-D-lysine coated plates in MEM alpha medium (Invitrogen) supplemented with 10 percent FBS (Gemini Bio-Products) 1 percent penicillin and 1 percent streptomycin, and grown in 37C incubator equilibrated to 5 percent CO2. Cells are allowed to adhere for 24 hours prior to treatment with compounds of interest or controls for 8 hours. Cells are fixed in 4 percent formaldehyde and stained with Draq5 (BioStatus) to identify cells and subcellular compartment boundaries prior to signal detection. 8 Images per well were acquired on an Evotec Opera at 2 wavelengths (488 and 635nm), and the ratio of fluorescence in the nucleus relative to fluorescence in the cytoplasm (N/C Ratio) in the 488nm channel was calculated for a minimum of 350 cells per image.
# Sequence of Peroxisome proliferator-activated receptor gamma (Homo sapiens) (P37231 whole entry, looked up): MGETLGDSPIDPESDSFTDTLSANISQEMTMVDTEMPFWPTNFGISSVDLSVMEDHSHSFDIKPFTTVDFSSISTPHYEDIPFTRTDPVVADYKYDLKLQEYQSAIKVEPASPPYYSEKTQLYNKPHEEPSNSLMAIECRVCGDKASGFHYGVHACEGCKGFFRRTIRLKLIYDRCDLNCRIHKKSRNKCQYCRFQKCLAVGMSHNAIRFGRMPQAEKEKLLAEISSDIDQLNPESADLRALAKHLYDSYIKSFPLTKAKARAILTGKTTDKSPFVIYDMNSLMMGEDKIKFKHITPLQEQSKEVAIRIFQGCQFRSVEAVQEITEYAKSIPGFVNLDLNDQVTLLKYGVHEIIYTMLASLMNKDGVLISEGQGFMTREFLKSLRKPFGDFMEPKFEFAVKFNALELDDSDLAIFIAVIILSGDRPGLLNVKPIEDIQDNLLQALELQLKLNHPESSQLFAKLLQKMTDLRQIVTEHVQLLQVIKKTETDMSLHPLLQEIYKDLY
row,Compound,outcome
1,CN(C)C(=O)NC1(c2ccccc2)CCN(CC[C@@]2(c3ccc(F)c(F)c3)CN(C(=O)c3ccccc3)CCO2)CC1,inactive
2,CS(=O)(=O)c1ccc([C@@H](C[C@H]2CCC(=O)C2)C(=O)Nc2cnccn2)cc1Cl,inactive
3,CC(C)c1cccc(C(C)C)c1,inactive
4,OCC(CO)n1cnc(-c2ccc(F)cc2)c1-c1ccnc(Oc2ccccc2)n1,inactive
5,CC(COCC(C)OC(=O)c1ccccc1)OC(=O)c1ccccc1 (stereo not given),inactive
6,CCCCCCC(CCCCCCCCCCC(=O)OCC(COC(C)=O)OC(C)=O)OC(C)=O (stereo not given),inactive
7,CC1=C(C)S(=O)(=O)CCS1(=O)=O,inactive
8,CCCCCCCC(=O)OC,inactive
9,O=C1NC(=O)C(c2ccccc2)(c2ccccc2)N1,inactive
10,CC1(C)C(=O)NC(=O)N1CO,inactive
11,Cc1ccc(-c2cc(C(F)(F)F)nn2-c2ccc(S(N)(=O)=O)cc2)cc1,inactive
12,CCCCCCCCCCCCCCCCO,inactive
13,CCCCOC(=O)CCCCC(=O)OCCCC,inactive
14,O=[Si]=O,inactive
15,NCCOCCOCCN,inactive
16,CN(C)CCCN(C)CCCN(C)C,inactive
17,CO[C@@H]1COCC[C@@H]1N[C@@H]1CC[C@@](C(=O)N2CCc3ncc(C(F)(F)F)cc3C2)(C(C)C)C1,inactive
18,CCCC[C@H]1CN(CC2CCOCC2)C(=O)OC12CCN(C1(C)CCN(C(=O)c3c(C)ncnc3C)CC1)CC2,inactive
19,O=C(N[C@@H](c1ccccc1)[C@@H]1CCCCN1)c1cccc(C(F)(F)F)c1Cl,inactive
20,Cn1cnc2c1c(=O)[nH]c(=O)n2C,inactive

row,Compound,outcome
1,CC(=O)O[C@]1(C(C)=O)CC[C@H]2[C@@H]3C=C(Cl)C4=CC(=O)[C@@H]5C[C@@H]5[C@]4(C)[C@H]3CC[C@@]21C,inactive
2,Cc1cc(SC2=C(O)C[C@@](CCc3ccc(N)cc3)(C(C)C)OC2=O)c(C(C)(C)C)cc1CO,inactive
3,C=CCCCCCCCCCCCC,inactive
4,CCc1nc(N)nc(N)c1-c1ccc(Cl)cc1,inactive
5,CC(N)=O,inactive
6,COc1ccc(C(=O)Nc2nc3ccccc3c(NCc3ccccc3)c2C#N)cc1,inactive
7,CCCCC(CC)CO (stereo not given),inactive
8,C/C=C/c1ccc(OC)cc1,inactive
9,CC(=O)OC1CC(C)OC(C)O1 (stereo not given),inactive
10,c1ccc2occc2c1,inactive
11,Cc1cn([C@H]2C=C[C@@H](CO)O2)c(=O)[nH]c1=O,inactive
12,O=NO,inactive
13,C/C=C/C=C/C(=O)O,inactive
14,CC(C)NCC(O)c1ccc(O)c(O)c1 (stereo not given),inactive
15,Cc1ccc(C(C)(C)C)c(O)c1,inactive
16,CN(C)C(=O)NC1(c2ccccc2)CCN(CCC[C@]2(c3ccc(Cl)c(Cl)c3)CCCN(C(=O)c3ccccc3)C2)CC1,inactive
17,NC=O,inactive
18,CC(=O)OCC(COC(C)=O)OC(C)=O,inactive
19,CCCCC(CC)COP(=O)(OCC(CC)CCCC)OCC(CC)CCCC (stereo not given),inactive
20,CCCCCCCCCCCCCCOS(=O)(=O)O,inactive
